# In the library only some 5.2% were active in any assay of this set; here they are far more common.
# Tau fluor counter = counter-screen for tau fibril formation inhibitors | hit rate 0.93% among 280,000 | AID 1463 | tau K18 P301L Alexa594 fluorescence, heparin fibrillization | Potency, µM (titrated, usually from 57.7 µM), for the others: at the top dose activity change, negative = decrease; further: potency means the concentration at half of the fitted maximal effect; nearly all actives have a fitted effect of over 55% in size
#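 Human K18 P301L tau (15 uM unlabeled plus 0.24 uM Alexa 594-labeled, final) in 100 mM sodium acetate pH 7 was mixed with compound and 20 uM heparin and incubated 6 hr at 37 C.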
# Coupling enz = inhibits coupling enzyme system, counter-screen for aldolase hits. coupling enzyme system counterscreen, AmpLite Red fluorescence. activity change, negative = inhibition, % at 58.2 µM, hits read low. hit rate 0.67% among 290,000. AID 2472; in the data active means activity change below about -30%
#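 Activity here indicates interference with the coupling reaction, not aldolase inhibition. Compounds at 57.5 uM final met coupling enzymes for 10 min at RT; substrate and AmpLite Red detection followed, with a 525/598 nm fluorescence read after 20 min.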
# Sfp PPTase inh = inhibitors of Bacillus subtilis Sfp phosphopantetheinyl transferase | Q9F4F7 | Biochemical Sfp PPTase activity, qHTS | Potency, µM, inactives show largest response in the series, negative = inhibition, hits mostly inhibitors | hit rate 3.5% among 310,000 | AID 1490;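 further: the enzyme is Sfp with the accession as filed and its product quenches rhodamine fluorescence; potency means the concentration at half of the fitted maximal effect; 0% = enzyme reaction without inhibitor and -100% = no enzyme wells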
#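 After 15 min at room temperature with compound, 15 nM Sfp received 5 uM rhodamine-CoA plus 12.5 uM BHQ-2-ybbR (50 mM Hepes pH 7.6, 10 mM MgCl2). Rate came from the fluorescence difference over 30 min, ex 525/em 598 nm.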
# Tau fibril ThT = inhibitors of human tau fibril formation, thioflavin T binding. P10636. hit rate 2.1% among 270,000. Potency, µM (highest dose often 57.4 µM), without a hit: at the top dose activity, negative = inhibition, hits mostly inhibitors. recombinant tau K18 P301L (four-repeat tau fragment), heparin-induced fibrillization, ThT fluorescence; further: potency means the concentration at half of the fitted maximal effect; nearly all actives have a fitted effect of over 55% in size
# Target sequence (P10636 561-689 P618L limits assumed): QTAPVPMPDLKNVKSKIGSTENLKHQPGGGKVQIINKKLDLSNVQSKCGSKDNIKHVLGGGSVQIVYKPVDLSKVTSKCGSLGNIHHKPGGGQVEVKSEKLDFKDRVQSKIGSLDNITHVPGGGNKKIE
#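 Heparin-induced (20 uM) aggregation of recombinant human K18 P301L tau, 15 uM unlabeled with 0.24 uM labeled, pH 7 acetate buffer, 6 hr at 37 C with compound. Fibrils quantified by 30 uM ThT fluorescence after 1 hr ambient incubation.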
# Tau fibril FP = tau fibrillization inhibition (FP); P10636; K18 P301L tau heparin fibrillization, Alexa594 FP, 6 h; Potency, µM (titrated, usually from 57.7 µM), for inactives: at the highest dose activity, negative = inhibition, most hits filed as inhibitors; hit rate 0.39% among 280,000; AID 1468; further: potency means the concentration at half of the fitted maximal effect; nearly all actives have a fitted effect of over 55% in size
#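 K18 P301L tau (15 uM unlabeled/0.24 uM Alexa 594-labeled, final) + compound + heparin 20 uM final; 100 mM NaOAc pH 7; 6 hr 37 C; ThT 30 uM final added, 1 hr RT; FP ex 555/em 632 nm.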
# * marks the source's active call; other numbers are inactive results; ? = inconclusive; nt = not tested or not shown; [ ] = dose if it differs, or a comment. Unless noted, the call rests on the fitted dose curve; in most records, active means well fitted curve in the direction sought with a large enough effect; inconclusive means small, poorly fitted or top-dose-only effect, or another doubt; inactive means no such curve, though single readings can be large; an effect the other way counts as inactive or inconclusive. Unless noted, on the % scale 0 is the no-effect control and ±100 the full control effect.
SMILES,Tau fluor counter,Coupling enz,Sfp PPTase inh,Tau fibril ThT,Tau fibril FP
Cc1ccc(NC(=O)CCn2cnc3onc(-c4ccc(F)cc4)c3c2=O)c(Br)c1,-29.3%,nt,nt,-0.2%,?
O=C(NC(=S)Nc1ccc(N2CCOCC2)cc1)c1ccco1,-11.4%,-2.0,?,?,-1.2%
COc1ccccc1N1CCN(C2=Nc3cccc4cccc2c34)CC1,-19.4%,-18.1,-18.7%,?,0.7%
Cc1ccc(CNC(=O)CNC(=S)N(Cc2ccccc2)Cc2cccnc2)cc1,-16.1%,5.7,12.4%,-18.9%,-9.7%
NS(=O)(=O)c1ccc(NC(=S)N2CCN(c3cccc(Cl)c3)CC2)cc1,-16.1%,-2.9,12.6µM*,?,0.5%
Fc1ccc(Nc2nc(SCc3ccc(Cl)cc3)nc3ccccc23)cc1,?,nt,nt,?,7.94µM*
COc1ccc2ccccc2c1C1CC(=O)N2CN(C3CCCCC3)CSC2=C1C#N (stereo not drawn),-23.5%,-19.4,12.6µM*,28.2µM*,?
Cc1ccc(-n2ncc3c(NC4CCCCCC4)ncnc32)cc1,-16.8%,nt,nt,-8.8%,-6.0%
Cc1ccc(C(C)C)c(OCC(=O)NCC2(N(C)C)CCCCC2)c1,-9.5%,nt,nt,-6.7%,-4.5%
CCCCOc1ccc(CN2CCC(O)CC2)cc1,-12.7%,-1.7,79.4µM*,-7.8%,-6.2%
O=C(CCC(=O)Nc1ccc(F)cc1)N/N=C/c1ccncc1,-4.9%,-1.0,44.7µM*,-5.1%,-5.5%
CCC(Sc1nnc2c(n1)[nH]c1ccccc12)C(=O)Nc1nnc(C(C)C)s1 (stereo not drawn),-28.8%,nt,nt,4.1%,?
S=C(Nc1ccc(Br)cc1Cl)N1CCCC1,nt,nt,10.3%,nt,nt
Cc1ccc2c(c1)c1c(n2C)C(C(N)=O)CCC1 (stereo not drawn),-3.2%,0.2,-5.1%,-13.0%,-5.8%
CN(C)c1ccc(NC(=O)CSCc2nc3c(nnn3Cc3ccc(F)cc3)c(=O)[nH]2)cc1,-14.6%,-36.5*,21.0%,?,0.0%
CCNC(=S)NNc1nncc2ccccc12,-2.6%,-0.8,3.98µM*,-5.8%,-2.1%
O=C(CCNS(=O)(=O)c1ccc2c(c1)CCCC(=O)N2)Nc1cccc(Cl)c1,-16.3%,nt,nt,-8.0%,-10.1%
Cc1coc2cc3oc(=O)c(CCC(=O)NCc4ccc(Cl)cc4)c(C)c3cc12,-11.2%,nt,nt,-3.7%,-3.6%
O=C(Nc1ccccc1NC(=O)c1csnn1)c1csnn1,-11.0%,3.5,?,-9.0%,-4.1%
CC(CCc1ccco1)NC(=O)c1cccc2c1C(=O)N(C1CCCCC1)C2 (stereo not drawn),-18.9%,-1.1,-27.0%,?,-11.6%
Cc1ccc(C(=O)COC(=O)CCC(=O)Nc2ccc(Oc3ccccc3)cc2)cc1,-7.0%,nt,nt,-12.7%,-3.1%
Cc1ccccc1/C=N/NC(=O)c1cccnc1,nt,1.6,24.2%,nt,nt
COc1ccc(S(=O)(=O)CCC(=O)NCc2ccc(C)o2)cc1,nt,3.4,50.1µM*,nt,nt
CCOC(=O)c1nc(Nc2ccc(N3CCC(C)CC3)cc2)c2ccccc2n1,11.2µM*[quencher],-0.8,-11.5%,?,13.4%
COc1cc(/C=C2/C(=O)NN(c3cccc(C)c3)C2=O)cc([N+](=O)[O-])c1O,-17.5%,-1.2,11.9%,14.1µM*,-0.4%
SMILES,Tau fluor counter,Coupling enz,Sfp PPTase inh,Tau fibril ThT,Tau fibril FP
N#C/C(=N\Nc1ccc(Cl)cc1)C(=N)N1CCCCC1,-2.7%,nt,8.5%,8.3%,1.5%
CN(C)S(=O)(=O)c1cccc(NC(=O)COC(=O)c2cc(-c3cccc(Br)c3)nc3ccccc23)c1,?,1.0,6.2%,8.8%,12.6µM*
O=C(CSC(=S)N1CCOCC1)Nc1nc(=O)c2ccccc2s1,-1.9%,4.4,79.4µM*,-14.8%,?
CCCCNC(=O)CCC(=O)Nc1ccc2nc(N3CCC(C)CC3)cc(C)c2c1,-24.0%,-0.1,-1.2%,-17.2%,16.2%
CCOc1ccc(N=C(NN)c2ccc3ccccc3n2)cc1,?,-11.0,14.1µM*,10µM*,-10.9%
CCCn1cnc2c(c1=O)c1nc3ccccc3nc1n2Cc1ccccc1OC,-4.3%,0.1,8.4%,-13.9%,-3.5%
CCOc1cc(/C=C2\N=C(SC)SC2=O)cc([N+](=O)[O-])c1OC(C)=O,?,-0.3,?,3.55µM*,-11.0%
O=C(O)C1Nc2c(O)cc(Cl)c([N+](=O)[O-])c2C2C=CCC12 (stereo not drawn),7.08µM*[quencher],-8.3,56.2µM*,7.94µM*,14.1µM*
Cc1ccc(-c2cc(C(=O)NCc3ccco3)c3ccccc3n2)o1,-15.3%,-0.8,44.7µM*,?,-12.3%
COc1ccc(C2CC(=O)N3CN(C4CCCCC4)CSC3=C2C#N)c(OC)c1 (stereo not drawn),-21.5%,nt,nt,25.1µM*,?
CCN(CC)S(=O)(=O)c1cc([N+](=O)[O-])ccc1NNC(=O)Nc1ccccc1OC,?,0.4,50.1µM*,?,-1.0%
CCOC(=O)c1ccc(Nc2cc(C)nc(-c3ccccc3O)n2)cc1,?,2.4,-0.4%,?,10µM*
Cc1ccc(CN(Cc2ccco2)C(=S)NCC(=O)NCc2cccnc2)cc1,-16.7%,-5.5,22.4µM*,-17.6%,-0.7%
Cc1[nH][nH]c(=O)c1C(c1c(C)[nH][nH]c1=O)c1cn(Cc2ccc(F)cc2)c2ccccc12,-25.4%,-46.7*,-15.4%,8.91µM*,?
CC1CC(C)(C)N2C(=O)C3(Nc4ccccc4S3)c3cccc1c32 (stereo not drawn),?,-3.0,?,?,-4.6%
COc1cccc(NC(CNS(=O)(=O)c2ccc(Cl)cc2)c2ccccc2)c1 (stereo not drawn),10µM*[quencher],nt,nt,-9.0%,10.3%
Cc1ccc(OCC(=O)Nc2ccc([N+](=O)[O-])cc2)cc1,3.4%,0.3,8.0%,-2.2%,-2.6%
c1cncc(-c2nc(NCc3ccco3)c3ccccc3n2)c1,-26.7%,-5.9,79.4µM*,?,-2.4%
COc1cccc(C(=O)Nc2ccc3nc(N4CCC(C)CC4)cc(C)c3c2)c1,12.6µM*[quencher],nt,nt,?,6.3%
COc1ccc(CNC(=O)c2ccc(-c3nc(CSc4ccccc4)c(C)o3)cc2)c(OC)c1,-4.3%,nt,nt,2.8%,2.5%
COc1ccc(C(=O)c2ccccc2)c(O)c1O,-22.2%,-6.7,56.2µM*,?,-9.7%
